Drawing on PubChem BioAssay AID1906 (The Scripps Research Institute Molecular Screening Center, 2009), this text covers inhibition for 60 molecules.

The campaign covered roughly 300,000 compounds. About 1,500 (0.5%) were called active.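 Rule for the calls: active = inhibition above the mean of all tested compounds plus 3 SD, set per screening campaign (cut at about 17% in these data); inactive = the rest.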 This excerpt belongs to a sample that is enriched for actives.

The subject of the assay is cathepsin L1 (Fasciola hepatica). In words: CTSL1 protease inhibition, fluke enzyme – biochemical, QFRET, fluorogenic peptide substrate, counter-screen for PFM18AAP inhibitor project, primary screen (AID 1906).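 Note: 0% = plate median of test compound wells and 100% = 1 µM Z-Phe-Ala-diazomethylketone.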 The note with it: recombinant F. hepatica cathepsin L1, Z-Leu-Arg-MCA fluorescence; at 5.96 µM; stronger effect = higher value. Background: A counterscreen serves to expose hits that act by an unwanted route or on another target.
As a reminder, the inhibition is the drop in the measured response relative to a control, in per cent. Consider `CC(C)CN(CC(C)C)CC(O)CN(c1ccccc1)S(=O)(=O)c1ccccc1[N+](=O)[O-]` (stereo not given), for which the inhibition was 4.97% (inactive).

Regarding `CCc1ccccc1NC(=O)CSc1nnc(CCNC(=O)OC(C)(C)C)o1`, the inhibition was -11.2% (inactive). For the molecule `NC(=O)C1CCN(C(=O)/C(=C/c2ccco2)NC(=O)c2ccccc2)CC1`, the inhibition was 3.81% (inactive). Regarding `O=c1[nH]c(/C=C/c2cccc(Br)c2)nc2ccccc12`, the inhibition is 49.9% (active). With `COc1ccc(CNC(=O)CCn2cccc2)cc1`, the inhibition was 17.3% (active). Then `CCOc1cc(N2CCOCC2)c(OCC)cc1NC(=O)COc1cccc(Cl)c1`, with 30.1% (active); and `CCOc1cc(NS(=O)(=O)c2ccc(OC)cc2)c(OCC)cc1NC(C)=O`, with -2.89% (inactive). For the molecule `CCCCCNC(=O)C1c2ccccc2Oc2ccccc21`, the inhibition was -9% (inactive). `COn1c(=O)c(=O)n(OC)c2ccccc21`: the inhibition was 2.56% (inactive).

For the molecule `CC(OC(=O)CCC(=O)c1ccccc1)C(=O)Nc1ccc(F)cc1` (stereo not given), the inhibition was -70.5% (inactive). Take `Cc1ccc(NC(=S)Nc2ncccc2C)c(C)c1`: the inhibition is -0.91% (inactive). As to `O=C(Nc1cc2c3c(c1)CC(=O)N3CCC2)c1ccccc1F`, the inhibition is -1.43% (inactive). For `CCOC(=O)c1ccc(-c2ccc(C(=O)Nc3cccnc3)o2)cc1`, the inhibition is 19% (active). On to `N#Cc1ccccc1NC(=O)c1cccc(COc2ccc(Cl)cc2Cl)c1`, for which the inhibition was 2.17% (inactive). Regarding `Cn1nccc1NC(=O)Nc1ccc(OC(F)(F)F)cc1`, the inhibition was 19.4% (active). Take `CCc1noc(C)c1C(=O)N1CCCC(N2CCN(c3ccc(F)cc3)CC2)C1` (stereo not given): the inhibition was -0.72% (inactive). For the molecule `CC(OC(=O)CNC(=O)c1ccc(Cl)c([N+](=O)[O-])c1)C(=O)NCc1ccco1` (stereo not given), the inhibition is -10.4% (inactive). On to `C=CCSc1nnc2c(n1)-c1cccc3cccc-2c13`, for which the inhibition is 4.82% (inactive).

Turning to `COC(=O)c1ccc(NC(=O)C23CC4CC(C2)CC(n2cnc(Cl)n2)(C4)C3)cc1`, the inhibition was 0.89% (inactive). In the case of `CCCOC(=O)Cc1c(O)c2ccccc2[nH]c1=O`, the inhibition was 46.3% (active). Then `COc1cc(OC)c(C2=NOC(C(=O)Nc3c(C)n(C)n(-c4ccccc4)c3=O)C2)cc1Cl` (stereo not given), with 4.46% (inactive); and `CN(C)C(CNC(=O)CCCOc1ccccc1)c1ccco1` (stereo not given), with -6.17% (inactive). Take `COc1ccc(CCNC(=O)CN2C(=O)CCSc3ccccc32)c(OC)c1`: the inhibition was -0.1% (inactive). In the case of `CC(Sc1nc2cc(Cl)ccc2s1)C(=O)Nc1ccc2c(c1)OCO2` (stereo not given), the inhibition was -3.27% (inactive).

Regarding `O=C1CCCCC1Sc1ccc(Cl)cc1[N+](=O)[O-]` (stereo not given), the inhibition was -1.08% (inactive). As for `CCN(CC)C(=O)CSc1nc2ccccc2o1`, the inhibition is -2.89% (inactive). On to `C#CCOCCOCCOCCNc1nc(N2CCN(C(=O)[C@H](CCCCN)n3cc([C@@H](N)C(C)CC)nn3)CC2)nc(N2CCN(C(=O)[C@H](Cc3ccc(O)cc3)n3cc([C@@H](N)C(C)CC)nn3)CC2)n1` (stereo not given in full), for which the inhibition was 5.02% (inactive). To `C=CCn1c(=S)[nH]c2scc(-c3ccco3)c2c1=O` belongs -1.34% (inactive); to `CCc1ccccc1NC(=O)CSc1nnc(-c2ccncc2)o1`, -3.59% (inactive).

In the case of `Cc1ccccc1NC(=O)c1ccc(COc2ccc3c(C)cc(=O)oc3c2)cc1`, the inhibition was 1.96% (inactive). In the case of `CC(=O)c1cc(C#N)c(SCC(=O)C(C)(C)C)nc1C`, the inhibition is 5.58% (inactive). As for `COc1ccc(CCNC(=O)COC(=O)C2CCCCC2)cc1`, the inhibition was -2.54% (inactive). Then `Cc1cccc(-n2c(SCC(=O)Nc3cccc(S(=O)(=O)NC4=NCCCCC4)c3)nc3ccccc3c2=O)c1C`, with 0.48% (inactive); and `O=C(CSc1nc2ccccc2[nH]1)Nc1nc(-c2ccccc2)c(-c2ccccc2)o1`, with 17.5% (active); and `COCCCN(C(=O)Cn1ncc2c(=O)oc3ccc(C)cc3c21)C(C)c1ccncc1` (stereo not given), with 3.63% (inactive).

In the case of `CC(C)N(C(=O)c1ccc(-c2ccccc2F)cc1)C(C)C`, the inhibition is -3.72% (inactive). For `CCOC(=O)/C(=C\c1ccc([N+](=O)[O-])cc1)C(=O)c1cc(C(C)=O)c(Nc2ccccc2)s1`, the inhibition was -2.81% (inactive). Take `CC[N+](C)(CC)CCC[n+]1c(-c2ccccc2)c2cc(N)ccc2c2ccc(N)cc21`: the inhibition is 108% (active). In the case of `CCOC(=O)C(C)n1cnc2scc(-c3ccc(C)c(C)c3)c2c1=O` (stereo not given), the inhibition was 3.75% (inactive). Turning to `O=C(CN1CCN(S(=O)(=O)c2ccc(Cl)s2)CC1)NCc1ccc(Cl)cc1`, the inhibition is -3.91% (inactive). For `OCCNc1nc(Nc2ccc(Cl)c(Cl)c2)nc2ccccc12`, the inhibition is 2.53% (inactive).

As to `COCCN(C(=O)C(C)C)c1nnc(-c2ccc(C(C)(C)C)cc2)s1`, the inhibition was 3.51% (inactive). Regarding `O=C(Cn1nc([N+](=O)[O-])nc1Br)NC1CCCCC1`, the inhibition was 56.3% (active). As to `CC1CCC(C(C)C)C(=O)/C1=C\c1ccc(NC(=O)CCC(=O)O)cc1` (stereo not given), the inhibition is 2% (inactive). Turning to `Cc1ccc(NC(=S)N(CCN2CCCCC2)Cc2ccco2)cc1C`, the inhibition was -2.51% (inactive). As for `COC1=C(N2CCOCC2)C(=O)c2ccccc2C1=O`, the inhibition was 21.1% (active).

Take `CCCCn1c(N)c(N(CC(C)C)C(=O)CSc2ccc([N+](=O)[O-])cc2)c(=O)[nH]c1=O`: the inhibition is 0.91% (inactive). Regarding `COc1ccc(CCNC(=O)C(=O)NCC2CCCN2S(=O)(=O)c2cccs2)cc1OC` (stereo not given), the inhibition is -2.2% (inactive).

Consider `CCCCC(CC)CNCc1cccn1CCN1CCOCC1` (stereo not given), for which the inhibition is -3.94% (inactive).

Turning to `CC(=O)Nc1ccc(S(=O)(=O)N(C)CC(=O)NCCC2=CCCCC2)cc1`, the inhibition is -4.22% (inactive). As to `O=C(Nc1cccc2cccnc12)c1cccc(Cl)c1`, the inhibition is 5.74% (inactive). Take `Cc1ccc2cc(C)c(N3CCC(C)CC3)nc2c1`: the inhibition was -2.83% (inactive). For the molecule `COc1cccc(-c2cc3nc4c(c(N5CCC6(CC5)OCCO6)n3n2)CCCC4)c1`, the inhibition is 1.28% (inactive). Consider `C#CCOCCOCCOCCNc1nc(N2CCN(C(=O)C([C@@H](C)CC)n3cc(C(N)COC(=O)C(F)(F)F)nn3)CC2)nc(N2CCN(C(=O)[C@H](CCCCN)n3cc(C(N)CC(C)C)nn3)CC2)n1` (stereo not given in full), for which the inhibition is 33.1% (active). To `CCOc1cc(C)ccc1OCc1nnc(SCC(=O)Nc2cccc(C(=O)O)c2)n1-c1ccccc1` belongs -6.39% (inactive); to `CCOC(=O)C1=C(O)/C(=C/c2cc(C)n(-c3ccccc3)c2C)N=C1C`, -0.93% (inactive). Then `COc1ccc(C(C)NC(=O)C23CC4CC(CC(C4)C2)C3)cc1` (stereo not given), with -3.76% (inactive). To `CC(C(=O)NCCc1ccc(S(N)(=O)=O)cc1)N1C(=O)CC(C)(C)Sc2ccccc21` (stereo not given) belongs 3.12% (inactive); to `COc1cc(OC)nc(N/N=C(\c2ccccc2)c2ccncc2)n1`, 1.22% (inactive); to `COC(=O)Cn1cnc2scc(-c3ccc(C)c(C)c3)c2c1=O`, 24.9% (active).
